Records with an inconclusive call do not appear. Entries that show only a call come without a potency. Unmarked numbers belong to inactive results. Activity calls are given as the source filed them. The call rests on the fitted dose curve; in most records, active means well fitted inhibition curve with a large enough effect; inconclusive means small, poorly fitted or top-dose-only effect; inactive means no such curve, though single readings can be large or run the other way.
Potency means the concentration at half of the fitted maximal effect.

In the assay the test system is Zika virus NS2B-NS3 protease (unlinked complex). Briefly: Primary screen GU Rhodamine qHTS for Zika virus inhibitors: Unlinked NS2B-NS3 protease assay (AID 1347159). Further: nearly all actives have a fitted effect of over 60% in size. Conditions: Recombinant ZIKV NS2B-NS3 protease, Rhodamine110 substrate fluorescence; series mostly up to 107 µM. A digest of the protocol: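 Unlinked NS2B/NS3, 25 nM; Rhod110 peptide, 1.5 microM; compounds, up to 114 microM. Reaction run 15 min at RT in 10 mM Tris-HCl pH 8.0, 0.01% Tween 20; kinetic fluorescence change fitted with a 4-parameter Hill model.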
Turning to `CC1=C(C)C(=O)OC(C(C)(O)C2CCC3C4CC=C5CC(OC6OC(COC7OC(CO)C(O)C(O)C7O)C(O)C(O)C6O)CC(O)C5(C)C4CCC32C)C1` (configuration not stated), the Potency result was “inactive”.

Consider `CC1(C)CCCC2(C)C1C(O)C=C(CO)C2(O)C(=O)O` (configuration not stated), for which the Potency result was “inactive”.

In the case of `COc1ccc(C(=O)O[C@H]2CC(C)=CC[C@@]3(C)[C@@H](OC(C)=O)C[C@@](O)(C(C)C)[C@H]23)cc1`, the Potency entry is “inactive”.

For the compound `COc1ccc2c(c1O)OC[C@H]1c3ccc(O)cc3O[C@@H]21`, the Potency result was “inactive”.

Regarding `COc1cccc2c1CCC[C@H]2CN(C)CCc1ccc2ccoc2c1`, the Potency entry is “inactive”.

Turning to `Cc1onc(-c2ccccc2)c1C(=O)N[C@@H]1C(=O)N2[C@@H]1SC(C)(C)[C@@H]2C(=O)O`, the Potency result was “inactive”.

Take `C[C@]1(OC(=O)/C=C/c2ccccc2)C[C@H](O)[C@]2(O)C=CO[C@@H](O[C@@H]3O[C@H](CO)[C@@H](O)[C@H](O)[C@H]3O)C12` (some centres not stated): the Potency entry was “inactive”.

Turning to `Cc1ccc2c(c1)C=Cc1cc(C)ccc1C2c1cn(Cc2ccc(C(=O)Nc3nn[nH]n3)o2)c(=O)[nH]c1=S`, the Potency is 3.16 µM (active).

As to `CC(=O)NC(C(=O)OC1CCC(C)(C)C2CC=C3C(=O)OCC3(O)C12C)C(C)C` (configuration not stated), the Potency entry is “inactive”.

For the compound `C=CC1(C)C=C2C(O)CC3C(C)(C(=O)O)CCCC3(C)C2CC1` (configuration not stated), the Potency is 11.2 µM (active).

As to `CC1CCC2C(C(=O)O)=CC3C(O)C(C)(C)CC123` (configuration not stated), the Potency result is “inactive”.

`C/C(=C/CCC(CO)C1CCC2(C)C3CCC4C(C)(C)C(OC5OC(CO)C(O)C(O)C5O)CC(O)C45CC35CCC12C)COC1OC(CO)C(O)C(O)C1O` (configuration not stated): the Potency entry was “inactive”.

Take `O=C1Nc2ccc(O)cc2O[C@H]1O[C@@H]1O[C@H](CO)[C@@H](O)[C@H](O)[C@H]1O`: the Potency entry was “inactive”.

`COC(=O)CC1(O)C(=O)Nc2ccccc21` (configuration not stated): the Potency result is “inactive”.

For the compound `Cc1c(N2C(=O)c3ccc(C(=O)O)cc3C2=O)c(=O)n(-c2ccccc2)n1C`, the Potency result is “inactive”.

As for `CC(CO[C@@H]1O[C@H](COC(=O)/C=C/c2ccc(O)c(O)c2)[C@@H](O)[C@H](O)[C@H]1O)C1(O)COC(=O)C1` (some centres not stated), the Potency result is “inactive”.

For `CC(C)CC1(C(=O)OCc2ccc(O[C@@H]3O[C@H](CO)[C@@H](O)[C@H](O)[C@H]3O)cc2)CC(=O)OC(C(=O)O)CC(=O)OCC2OC(O1)C(OC(=O)/C=C/c1ccc(O)cc1)C(O)C2O` (some centres not stated), the Potency entry is “inactive”.

Take `COC(=O)[C@@H]1C2CC3c4[nH]c5ccccc5c4CCN3CC2CC[C@@H]1O` (some centres not stated): the Potency result is “inactive”.

As to `CC1OC(OC2C(CO)OC(OCC3OC(OC(=O)C45CCC(C)(C)CC4C4=CCC6C7(C)CCC(OC8OC(C(=O)O)C(O)C(OC9OC(CO)C(O)C(O)C9O)C8O)C(C)(C)C7CCC6(C)C4(C)CC5)C(O)C(O)C3O)C(O)C2O)C(O)C(O)C1O` (configuration not stated), the activity change, negative = inhibition was 16.6% [at 19.1 µM].

With `CC(C)(O)/C=C1/C(=O)C(C)(C)C(=O)C(C)(C)C1(O)O[C@@H]1O[C@H](COC(=O)c2cc(O)c(O)c(O)c2)[C@@H](O)[C@H](O)[C@H]1O` (some centres not stated), the Potency entry was “inactive”.

As for `C=C1C(=O)OC2/C=C(\C)CC/C=C(\C(=O)O)CC/C=C(\C)CCC12` (configuration not stated), the Potency entry is “inactive”.

In the case of `Cc1ccc(Sc2cncc3sc(C(N)=O)cc23)cc1`, the Potency entry is “inactive”.

Consider `C[C@@H]1CCC2C(C)(C)[C@H](O)CC[C@]2(C)[C@@]12Cc1c(O)cc3c(c1O2)CN(CCO)C3=O` (some centres not stated), for which the Potency entry is “inactive”.

Regarding `OC[C@H]1O[C@@H](Oc2cc(O)cc(-c3cc4ccc(O)cc4o3)c2)[C@H](O)[C@@H](O)[C@@H]1O`, the Potency entry was “inactive”.

For `CCN(c1cc(C#CCN2CCOCC2)cc(C(=O)NCc2c(C)cc(C)[nH]c2=O)c1C)C1CCC(N(C)CCOC)CC1` (configuration not stated), the Potency result was “inactive”.

Take `CCn1c2ccccc2c2cc(CNC)ccc21`: the Potency entry was “inactive”.

As for `C/C=C1\[C@H](O[C@@H]2O[C@H](CO)[C@@H](O)[C@H](O)[C@H]2O)OC=C(C(=O)OC)[C@H]1CC(=O)OC`, the Potency result was “inactive”.

Turning to `CNC(=O)c1ccc2cc([C@@]3(O)CCn4cncc43)ccc2c1`, the Potency result was “inactive”.

`CC1(CO)CC2C(O)C(=O)C3(CO)CC3(C)C2C1` (configuration not stated): the Potency entry is “inactive”.

With `O=C1CC(c2ccc([N+](=O)[O-])cc2)=NN1c1ccccc1`, the Potency was 39.8 µM (active).

As to `C[C@H]1[C@H](C)CC[C@]2(C(=O)O)CC[C@]3(C)C(=CC[C@@H]4[C@@]5(C)C[C@@H](O)[C@H](O)[C@@](C)(CO)[C@@H]5CC[C@]43C)[C@H]12`, the Potency entry is “inactive”.

Turning to `CC1(C)CC[C@]2(C(=O)O)CC[C@]3(C)C(=CCC4[C@@]5(C)C[C@@H](O)[C@H](O)C(C)(C)C5CC[C@]43C)[C@@H]2[C@@H]1O` (some centres not stated), the Potency entry was “inactive”.
